# Reference: ChEMBL document CHEMBL1961873, “Compounds: GSK PKIS; Assays: Nanosyn kinase panel” (2012)
# Assays:
# [1] = target: T1, Ephrin type-B receptor 2 (Homo sapiens) (UniProt P29323); conditions: at 1 µM
# T1 sequence (whole entry): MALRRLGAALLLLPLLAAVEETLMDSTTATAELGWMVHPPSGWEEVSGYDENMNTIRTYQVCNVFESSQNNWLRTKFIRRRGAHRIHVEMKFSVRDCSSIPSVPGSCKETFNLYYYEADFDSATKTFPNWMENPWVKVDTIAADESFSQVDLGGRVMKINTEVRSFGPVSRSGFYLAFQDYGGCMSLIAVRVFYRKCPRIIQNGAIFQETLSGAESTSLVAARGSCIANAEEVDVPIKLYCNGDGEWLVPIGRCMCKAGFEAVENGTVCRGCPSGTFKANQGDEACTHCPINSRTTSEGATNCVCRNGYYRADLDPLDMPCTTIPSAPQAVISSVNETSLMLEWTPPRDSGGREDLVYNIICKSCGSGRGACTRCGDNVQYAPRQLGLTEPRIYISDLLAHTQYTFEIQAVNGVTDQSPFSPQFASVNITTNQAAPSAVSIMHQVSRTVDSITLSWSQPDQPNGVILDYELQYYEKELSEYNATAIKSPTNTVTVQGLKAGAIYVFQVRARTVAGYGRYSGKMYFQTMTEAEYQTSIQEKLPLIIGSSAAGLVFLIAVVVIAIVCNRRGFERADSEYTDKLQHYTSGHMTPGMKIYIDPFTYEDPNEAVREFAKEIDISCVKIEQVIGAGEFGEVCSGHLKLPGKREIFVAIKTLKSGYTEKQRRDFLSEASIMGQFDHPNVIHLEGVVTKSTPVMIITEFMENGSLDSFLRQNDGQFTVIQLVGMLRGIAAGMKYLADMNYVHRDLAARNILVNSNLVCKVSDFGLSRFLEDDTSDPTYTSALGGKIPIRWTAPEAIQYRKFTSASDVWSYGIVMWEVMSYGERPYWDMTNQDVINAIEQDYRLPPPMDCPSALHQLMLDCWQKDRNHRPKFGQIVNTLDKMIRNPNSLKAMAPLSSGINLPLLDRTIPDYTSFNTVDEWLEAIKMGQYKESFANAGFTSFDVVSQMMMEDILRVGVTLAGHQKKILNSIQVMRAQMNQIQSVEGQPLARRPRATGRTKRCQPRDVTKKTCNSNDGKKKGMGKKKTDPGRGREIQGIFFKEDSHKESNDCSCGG
# [2] = target: T2, Ephrin type-B receptor 3 (Homo sapiens) (UniProt P54753); conditions: at 0.1 µM
# T2 sequence (whole entry): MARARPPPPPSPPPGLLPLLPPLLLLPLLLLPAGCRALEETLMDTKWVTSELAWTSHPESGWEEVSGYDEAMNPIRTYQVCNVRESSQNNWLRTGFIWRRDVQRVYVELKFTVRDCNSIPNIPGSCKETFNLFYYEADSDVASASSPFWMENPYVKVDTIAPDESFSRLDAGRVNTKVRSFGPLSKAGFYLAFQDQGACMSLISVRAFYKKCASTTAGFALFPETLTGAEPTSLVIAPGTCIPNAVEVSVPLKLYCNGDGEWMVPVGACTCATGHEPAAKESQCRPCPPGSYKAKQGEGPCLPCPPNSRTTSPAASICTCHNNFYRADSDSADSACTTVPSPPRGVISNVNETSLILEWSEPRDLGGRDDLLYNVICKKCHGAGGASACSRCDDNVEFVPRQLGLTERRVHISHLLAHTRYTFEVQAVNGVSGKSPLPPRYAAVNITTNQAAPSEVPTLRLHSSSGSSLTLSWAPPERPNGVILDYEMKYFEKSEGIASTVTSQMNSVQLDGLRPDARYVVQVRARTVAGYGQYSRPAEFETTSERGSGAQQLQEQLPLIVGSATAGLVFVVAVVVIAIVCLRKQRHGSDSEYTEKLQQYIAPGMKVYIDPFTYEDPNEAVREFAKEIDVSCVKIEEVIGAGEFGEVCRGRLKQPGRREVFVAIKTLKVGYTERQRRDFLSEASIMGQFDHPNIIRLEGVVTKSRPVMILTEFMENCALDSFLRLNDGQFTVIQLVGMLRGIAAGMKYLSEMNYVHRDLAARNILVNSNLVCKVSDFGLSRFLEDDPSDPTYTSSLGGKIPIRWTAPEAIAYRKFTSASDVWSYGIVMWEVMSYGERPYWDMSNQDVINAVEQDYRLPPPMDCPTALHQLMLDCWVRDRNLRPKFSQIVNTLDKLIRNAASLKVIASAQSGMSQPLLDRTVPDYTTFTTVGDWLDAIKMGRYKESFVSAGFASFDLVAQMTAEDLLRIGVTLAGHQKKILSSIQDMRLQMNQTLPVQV
# [3] = target: T2, Ephrin type-B receptor 3 (Homo sapiens); conditions: at 1 µM
# [4] = target: T3, Ephrin type-B receptor 4 (Homo sapiens) (UniProt P54760); conditions: at 0.1 µM
# T3 sequence (whole entry): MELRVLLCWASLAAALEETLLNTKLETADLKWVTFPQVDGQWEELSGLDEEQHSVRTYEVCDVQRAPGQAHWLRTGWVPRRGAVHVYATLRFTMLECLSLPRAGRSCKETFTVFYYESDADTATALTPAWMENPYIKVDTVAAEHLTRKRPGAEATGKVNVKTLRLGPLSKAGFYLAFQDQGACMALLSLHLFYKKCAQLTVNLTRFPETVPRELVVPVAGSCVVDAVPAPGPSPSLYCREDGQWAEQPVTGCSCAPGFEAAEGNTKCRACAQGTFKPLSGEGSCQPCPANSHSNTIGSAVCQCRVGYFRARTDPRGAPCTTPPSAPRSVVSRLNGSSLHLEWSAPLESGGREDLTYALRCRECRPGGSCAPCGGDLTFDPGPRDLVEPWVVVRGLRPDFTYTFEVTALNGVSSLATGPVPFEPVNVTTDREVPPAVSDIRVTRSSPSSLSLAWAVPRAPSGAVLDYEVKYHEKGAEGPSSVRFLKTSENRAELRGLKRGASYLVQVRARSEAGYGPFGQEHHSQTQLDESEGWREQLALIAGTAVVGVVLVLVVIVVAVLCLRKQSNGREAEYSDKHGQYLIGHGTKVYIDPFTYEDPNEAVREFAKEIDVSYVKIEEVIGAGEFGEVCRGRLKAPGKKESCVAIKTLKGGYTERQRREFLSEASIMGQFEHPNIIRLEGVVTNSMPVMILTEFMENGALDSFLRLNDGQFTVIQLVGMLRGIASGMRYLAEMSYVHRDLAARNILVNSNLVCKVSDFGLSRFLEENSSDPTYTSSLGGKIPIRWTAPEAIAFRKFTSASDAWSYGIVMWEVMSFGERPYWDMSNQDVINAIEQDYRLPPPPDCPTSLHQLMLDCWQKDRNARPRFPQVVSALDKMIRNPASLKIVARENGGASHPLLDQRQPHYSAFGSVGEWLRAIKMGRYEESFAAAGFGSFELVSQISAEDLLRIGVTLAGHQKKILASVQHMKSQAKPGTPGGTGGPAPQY
# [5] = target: T3, Ephrin type-B receptor 4 (Homo sapiens); conditions: at 1 µM
# [6] = target: Receptor tyrosine-protein kinase erbB-2 (Homo sapiens) (UniProt P04626); conditions: at 0.1 µM
# [7] = target: Receptor tyrosine-protein kinase erbB-2 (Homo sapiens) (UniProt P04626); conditions: at 1 µM
# [8] = target: Receptor tyrosine-protein kinase erbB-4 (Homo sapiens) (UniProt Q15303); conditions: at 0.1 µM
# [9] = target: Receptor tyrosine-protein kinase erbB-4 (Homo sapiens) (UniProt Q15303); conditions: at 1 µM
# [10] = target: Tyrosine-protein kinase Fer (Homo sapiens) (UniProt P16591); conditions: at 0.1 µM;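 also: reported figures are averaged percent inhibition of FER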
# Sequence of Tyrosine-protein kinase Fer (Homo sapiens) (P16591 whole entry, looked up): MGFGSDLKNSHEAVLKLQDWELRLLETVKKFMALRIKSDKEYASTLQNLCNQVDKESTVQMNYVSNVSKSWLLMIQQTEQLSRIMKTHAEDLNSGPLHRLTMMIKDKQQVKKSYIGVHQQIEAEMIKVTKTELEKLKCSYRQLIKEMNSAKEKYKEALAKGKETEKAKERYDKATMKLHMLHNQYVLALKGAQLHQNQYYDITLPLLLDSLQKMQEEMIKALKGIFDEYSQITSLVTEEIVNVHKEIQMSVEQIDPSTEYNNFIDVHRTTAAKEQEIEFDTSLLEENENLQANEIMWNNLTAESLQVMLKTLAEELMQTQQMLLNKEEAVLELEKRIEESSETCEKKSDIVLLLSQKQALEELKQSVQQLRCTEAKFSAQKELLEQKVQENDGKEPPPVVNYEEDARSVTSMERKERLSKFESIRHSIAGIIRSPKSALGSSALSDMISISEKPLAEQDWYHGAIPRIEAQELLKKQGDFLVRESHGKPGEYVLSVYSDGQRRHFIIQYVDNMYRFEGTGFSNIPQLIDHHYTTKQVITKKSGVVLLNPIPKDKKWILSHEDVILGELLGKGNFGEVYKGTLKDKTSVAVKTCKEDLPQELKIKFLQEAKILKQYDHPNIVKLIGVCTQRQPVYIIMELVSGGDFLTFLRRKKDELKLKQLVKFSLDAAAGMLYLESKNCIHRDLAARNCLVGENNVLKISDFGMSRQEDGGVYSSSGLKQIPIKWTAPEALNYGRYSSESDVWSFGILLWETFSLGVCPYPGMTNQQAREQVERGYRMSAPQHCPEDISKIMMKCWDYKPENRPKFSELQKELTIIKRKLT
# Sequence of Receptor tyrosine-protein kinase erbB-2 (Homo sapiens) (P04626 whole entry): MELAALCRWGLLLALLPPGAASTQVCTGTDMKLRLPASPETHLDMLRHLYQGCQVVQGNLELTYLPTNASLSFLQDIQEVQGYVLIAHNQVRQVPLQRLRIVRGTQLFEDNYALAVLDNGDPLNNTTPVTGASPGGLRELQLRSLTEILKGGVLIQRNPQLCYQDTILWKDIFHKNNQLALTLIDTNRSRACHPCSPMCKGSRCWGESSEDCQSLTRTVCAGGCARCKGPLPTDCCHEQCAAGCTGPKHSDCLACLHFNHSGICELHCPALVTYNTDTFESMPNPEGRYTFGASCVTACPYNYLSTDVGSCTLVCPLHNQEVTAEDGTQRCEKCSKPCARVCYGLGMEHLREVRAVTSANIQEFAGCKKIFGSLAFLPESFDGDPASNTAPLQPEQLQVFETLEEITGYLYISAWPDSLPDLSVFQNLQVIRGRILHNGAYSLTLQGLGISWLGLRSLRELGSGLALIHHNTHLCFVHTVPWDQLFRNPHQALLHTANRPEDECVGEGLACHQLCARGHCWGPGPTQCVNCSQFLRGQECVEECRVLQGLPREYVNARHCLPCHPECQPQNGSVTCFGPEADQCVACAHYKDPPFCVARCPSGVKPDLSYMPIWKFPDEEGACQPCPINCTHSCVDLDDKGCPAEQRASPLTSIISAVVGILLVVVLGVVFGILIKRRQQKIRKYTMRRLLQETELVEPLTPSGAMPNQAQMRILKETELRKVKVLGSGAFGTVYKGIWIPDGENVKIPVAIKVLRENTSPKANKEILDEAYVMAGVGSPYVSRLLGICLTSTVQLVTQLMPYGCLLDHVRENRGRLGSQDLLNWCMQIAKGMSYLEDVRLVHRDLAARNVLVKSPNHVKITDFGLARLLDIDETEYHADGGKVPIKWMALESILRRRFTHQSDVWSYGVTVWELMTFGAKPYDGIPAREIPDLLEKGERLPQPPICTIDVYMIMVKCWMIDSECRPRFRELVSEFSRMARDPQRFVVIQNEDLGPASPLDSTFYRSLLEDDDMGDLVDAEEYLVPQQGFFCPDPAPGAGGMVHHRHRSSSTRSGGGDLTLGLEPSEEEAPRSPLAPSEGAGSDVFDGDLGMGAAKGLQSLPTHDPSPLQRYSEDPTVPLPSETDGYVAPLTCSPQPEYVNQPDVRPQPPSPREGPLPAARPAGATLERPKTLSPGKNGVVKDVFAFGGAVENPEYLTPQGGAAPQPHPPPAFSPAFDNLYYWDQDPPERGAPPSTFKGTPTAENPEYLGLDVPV
# Sequence of Receptor tyrosine-protein kinase erbB-4 (Homo sapiens) (Q15303 whole entry): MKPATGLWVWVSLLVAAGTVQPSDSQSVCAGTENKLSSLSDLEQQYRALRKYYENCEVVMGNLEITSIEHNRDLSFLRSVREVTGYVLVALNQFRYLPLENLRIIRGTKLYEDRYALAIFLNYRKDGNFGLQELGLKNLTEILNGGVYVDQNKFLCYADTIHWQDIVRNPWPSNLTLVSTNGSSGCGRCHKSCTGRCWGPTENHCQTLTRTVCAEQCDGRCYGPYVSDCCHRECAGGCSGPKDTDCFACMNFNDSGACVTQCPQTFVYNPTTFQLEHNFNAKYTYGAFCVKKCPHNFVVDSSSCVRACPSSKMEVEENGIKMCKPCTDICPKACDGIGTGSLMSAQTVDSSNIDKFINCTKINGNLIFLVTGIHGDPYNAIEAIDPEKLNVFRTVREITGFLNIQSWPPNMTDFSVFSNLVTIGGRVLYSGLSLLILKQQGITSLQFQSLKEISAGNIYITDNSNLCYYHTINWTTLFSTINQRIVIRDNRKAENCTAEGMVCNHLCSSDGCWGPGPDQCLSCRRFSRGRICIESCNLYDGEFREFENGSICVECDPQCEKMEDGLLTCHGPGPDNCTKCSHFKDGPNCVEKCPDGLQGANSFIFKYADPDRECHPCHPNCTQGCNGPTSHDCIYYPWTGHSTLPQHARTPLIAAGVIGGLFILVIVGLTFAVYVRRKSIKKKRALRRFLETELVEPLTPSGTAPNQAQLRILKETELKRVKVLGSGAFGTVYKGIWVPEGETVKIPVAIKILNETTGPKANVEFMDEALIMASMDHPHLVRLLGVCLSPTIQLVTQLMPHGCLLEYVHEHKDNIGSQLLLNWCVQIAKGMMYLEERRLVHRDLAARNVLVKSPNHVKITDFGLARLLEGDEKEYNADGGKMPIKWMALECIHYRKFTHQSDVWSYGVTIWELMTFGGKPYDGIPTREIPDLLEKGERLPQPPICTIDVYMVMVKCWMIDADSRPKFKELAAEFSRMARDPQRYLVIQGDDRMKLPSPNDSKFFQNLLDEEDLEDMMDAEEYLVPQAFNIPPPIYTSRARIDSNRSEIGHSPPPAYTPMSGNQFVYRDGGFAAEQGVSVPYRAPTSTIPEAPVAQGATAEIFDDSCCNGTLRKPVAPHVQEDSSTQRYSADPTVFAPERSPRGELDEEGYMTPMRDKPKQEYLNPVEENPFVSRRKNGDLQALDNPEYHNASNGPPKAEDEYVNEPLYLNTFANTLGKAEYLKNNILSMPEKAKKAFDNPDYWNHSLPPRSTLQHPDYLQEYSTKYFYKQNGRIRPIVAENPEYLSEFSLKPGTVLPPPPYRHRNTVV
Structure (SMILES),inhibition [1],inhibition [2],inhibition [3],inhibition [4],inhibition [5],inhibition [6],inhibition [7],inhibition [8],inhibition [9],inhibition [10]
COC(=O)Nc1nc2ccc(S(=O)(=O)c3ccc(NC(=O)Nc4cc(C(F)(F)F)ccc4F)cc3)cc2[nH]1,14.7%,5.22%,0.8%,2.15%,3.46%,0.46%,-2.51%,9.54%,12.2%,3.79%
O=S(=O)(CCNCc1ccc(-c2ccc3ncnc(Nc4ccc(OCc5cccc(F)c5)c(Cl)c4)c3c2)o1)c1ccccc1,13%,4.95%,4.03%,0.96%,2.99%,43.9%,60.5%,36.4%,89%,3.86%
[O-][S+]1CCN(Cc2ccc(-c3ccc4ncnc(Nc5ccc(OCc6cccc(F)c6)c(Cl)c5)c4c3)o2)CC1,7.63%,3.69%,7.49%,2.75%,4.27%,78.4%,79.9%,88.9%,91.3%,2.55%
CNC(=O)c1cccc(C#Cc2cncnc2Nc2ccc(OCc3cccc(F)c3)c(Cl)c2)c1,6.47%,0.65%,1.29%,-1.02%,0.31%,-1.06%,23.7%,17.6%,58.4%,1.71%
CCN1CCC(CC(=O)Nc2n[nH]c3nnc(-c4cccc(F)c4F)cc23)CC1,3.83%,2.04%,5.11%,-0.34%,1.27%,2.4%,3.76%,3.77%,10.1%,-0.6%
CN(C)CCOc1ccc(-c2nc(-c3ccncc3)c(-c3ccc4c(c3)CC/C4=N\O)[nH]2)cc1,11.7%,3.83%,3.2%,1.85%,2.33%,2.46%,2.61%,10%,15%,1.86%
CCNC(=O)O[C@H]1CN[C@H](C#Cc2cc3ncnc(Nc4ccc(OCc5cccc(F)c5)c(Cl)c4)c3s2)C1,4.8%,3.91%,5.16%,3.25%,4.36%,8.63%,60.4%,94.2%,101%,4.88%
CNC(=O)c1cncc(/C=C/c2ccccc2Cl)c1,8.47%,-1.27%,1.05%,-0.2%,4.63%,0.54%,5.61%,3.2%,8.96%,2.91%
